Sampled rows, rich in hits. Any-hit rate of the full collection: about 3.6%.
B2AR arrestin ag: agonists recruiting beta-arrestin to human beta2-adrenergic receptor | Potency, µM (series often up to 46.1 µM), hits mostly activators | P07550 | HTLA Tango cells, beta-arrestin recruitment, luciferase luminescence, 18 h | 44,000 tested, under 10 active | AID 1347077
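Tango cell line, 1% FBS DMEM; cpd titration up to 46 microM; 18 hr, 37 degrees C, 5% CO2. Luciferin/ATP substrate mix added, 15 min RT, luminescence. %Activity, CRC fitting, curve-class categorization.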
HTT promoter inh: inhibitors of huntingtin promoter activity; HEK293 HTT promoter firefly luciferase reporter, 24 h; 48,000 compounds, 0.93% hits; Potency, µM (series often up to 57.5 µM), usual class: inhibitors; AID 1508623; further: nearly all actives have a fitted effect of over 50% in size
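Quantitative HTS used concentration series of up to 57.5 uM final on HEK293 luciferase reporter cells, 24 h at 37 degrees C. Readout was Dual-Glo firefly luminescence.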
DRV1 agonist: activates human resolvin D1 receptor GPR32; activation, % at 76.9 µM; CHO-K1 GPR32 beta-arrestin PathHunter luminescence, 90 min; zero percent set by DMSO-only wells; 48,000 compounds, 2.5% hits; O75388;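 active means activation of at least 60% and not above a set upper limit, about 1 call in 100 departs from these limits; inconclusive means activation of 40% to 60%, or above that upper limit; inactive means activation under 40%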
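PathHunter beta-arrestin recruitment in CHO-K1 cells stably expressing ProLink-tagged GPR32. Cells were exposed to compound for 90 min at 37 C, then chemiluminescence was read after 1 h detection at ambient temperature; DMSO served as basal control.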
HTT-AS act: activators of huntingtin-antisense promoter activity; Potency, µM (series often up to 57.5 µM), usual class: activators; AID 1508624; 48,000 compounds, 0.24% hits; HEK293 HTT-AS promoter firefly luciferase reporter, 24 h; response scale: percent change from vehicle, -100% = no light; further: nearly all actives have a fitted effect of over 55% in size
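Firefly luciferase readout (Dual-Glo, 10 min RT) after 24 h, 37 °C compound exposure (final up to 57.5 uM) of HEK293 reporter cells cultured 24 h beforehand; PTC124 at 50 uM final as control inhibitor; activity scaled vehicle 0%, zero RLU -100%.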
GALK inhibitor: GALK (human) enzyme inhibition; AID 1347072; recombinant GALK, Kinase-Glo ATP luminescence, 1 h; Potency, µM (highest dose often 57.5 µM), most hits filed as inhibitors; P51570; 44,000 tested, under 10 active
Target sequence (P51570 whole entry, looked up): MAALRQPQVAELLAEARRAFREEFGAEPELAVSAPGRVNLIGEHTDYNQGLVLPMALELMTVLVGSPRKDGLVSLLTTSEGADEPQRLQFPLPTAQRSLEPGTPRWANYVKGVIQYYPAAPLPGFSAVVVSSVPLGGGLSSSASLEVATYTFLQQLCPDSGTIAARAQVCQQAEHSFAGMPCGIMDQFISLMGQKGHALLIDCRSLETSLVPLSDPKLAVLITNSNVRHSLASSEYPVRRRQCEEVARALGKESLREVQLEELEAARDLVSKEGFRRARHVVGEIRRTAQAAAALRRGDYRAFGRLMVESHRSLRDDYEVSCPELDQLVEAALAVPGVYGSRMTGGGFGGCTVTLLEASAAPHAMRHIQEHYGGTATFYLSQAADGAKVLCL
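Luminescent ATP-depletion readout (Kinase-Glo Plus) after 1 h room-temperature incubation of human GALK (5 nM) with galactose 100 µM and ATP 35 µM, pH 8.0 HEPES/Mg2+ buffer; compounds tested in qHTS format.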
TSG101-PTAP inh: inhibitors of HIV-1 PTAP binding to human TSG101, validation | Fluorescence polarization, FITC-PTAP peptide/Tsg101, 20 min | Potency, µM (titrated, usually from 115 µM), hits mostly inhibitors | 44,000 tested, under 10 active | AID 1347069
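Compounds pinned into 10 uM Tsg101 binding domain, then 50 nM FITC-PTAP peptide added in pH 7.5 HEPES buffer; FP read after 20 min, room temperature. Total S+P intensity flags fluorescent compounds; active cut-off <25 µM, efficacy <60%.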
Numbers stand for hits; – = inactive; ? = inconclusive; · = no result shown; ! = a repeat was not active. Unless noted, the call rests on the fitted dose curve; in most records, active means well fitted curve in the direction sought with a large enough effect; inconclusive means small, poorly fitted or top-dose-only effect, or another doubt; inactive means no such curve, though single readings can be large; an effect the other way counts as inactive or inconclusive.

SMILES	B2AR arrestin ag	HTT promoter inh	DRV1 agonist	HTT-AS act	GALK inhibitor	TSG101-PTAP inh
COc1ccc2c(c[n+](C)c3c4cc5c(cc4ccc23)OCO5)c1OC	·	?	66	–	·	·
Cc1cccc(-n2nc(C)c3c2NC(=O)CSC3c2ccccc2Cl)c1 (configuration not stated)	–	?	63	–	–	–
C[C@]12CC[C@H]3[C@@H](CC[C@@]45O[C@H]4C(O)=C(C#N)C[C@]35C)[C@H]1CC[C@H]2O	·	–	–	–	·	·
COc1ccc2c(c1OC)CN1CCc3cc4c(cc3C1C2)OCO4 (configuration not stated)	·	–	68	–	·	·
CN1C[C@H](CNC(=O)OCc2ccccc2)C[C@@H]2c3cccc4c3c(cn4C)C[C@H]21	·	–	80!	–	·	·
CCOC(=O)c1ccc(NC(=O)c2cccn(Cc3ccccc3F)c2=O)cc1	–	1.4µM	–	–	–	–
N#Cc1cc2c(nc1SCC(=O)Nc1cccc(F)c1)C1CCN2CC1	?	?	68	–	–	–
Cc1c(C(c2ccc(F)cc2)c2c(O)c3ccccc3oc2=O)c(=O)n(-c2ccccc2)n1C (configuration not stated)	–	–	–	–	–	–
C[C@]12C/C(=C/O)C(=O)C[C@@H]1CC[C@@H]1[C@@H]2CC[C@@]2(C)[C@H]1CC[C@]2(C)O	·	–	89	–	·	·
CC(=O)c1ccc(NC(=O)c2sc3nc4c(cc3c2N)N2CCC4CC2)cc1	–	–	–	–	–	–
Cc1cccc(Cn2cccc(C(=O)Nc3ccc(F)cc3F)c2=O)c1	–	28µM	–	–	–	–
CCc1c(C(=O)C(N)=O)c2c(OCC(=O)O)cccc2n1Cc1ccccc1	·	–	·	–	·	·
ClCCCN1CCN(c2cccc(Cl)c2)CC1	·	–	–	–	·	·
Nc1c(C(=O)Nc2ccc(OC(F)(F)F)cc2)sc2nc3c(cc12)N1CCC3CC1	–	7.9µM	–	–	–	–
CCOC(=O)c1c(C(C#N)=CN)c2ccc(Cl)c(Cl)c2n1C	·	–	·	–	·	·
C=CCC1(C(C)CC)C(=O)NC(=O)NC1=O (configuration not stated)	·	–	–	–	·	·
Cc1cccc(-c2nc(CN3C(=O)CN=C(c4ccccc4)c4ccccc43)c(C)o2)c1	–	?	63	–	–	–
Cc1ccccc1Cn1cccc(C(=O)Nc2nc3ccccc3s2)c1=O	–	0.32µM	–	–	–	–
Cc1ccccc1-n1nc(C)c2c1NC(=O)CSC2c1ccc(Cl)cc1 (configuration not stated)	–	?	?	–	–	–
CC(C)N(CCNC(=O)CN1CCCC1=O)C(C)C	·	–	·	–	·	·
C#C[C@]1(O)C=C[C@@H]2[C@@H]3CCC4=CC(=O)CC[C@@H]4[C@H]3CC[C@@]21CC	·	–	·	–	·	·
COc1ccc(Cc2nccc3cc(OC)c(OC)cc23)cc1OC	·	–	119!	–	·	·
O=C1CN2CCOC2(c2ccccc2Cl)c2cc(Cl)ccc2N1 (configuration not stated)	·	–	–	–	·	·
O=C(CCCCl)c1ccc(F)cc1	·	–	–	–	·	·
Cc1ccccc1-c1nc(CN2C(=O)CN=C(c3ccccc3)c3ccccc32)c(C)o1	–	–	–	–	–	–
ClC1=C(Cl)[C@]2(Cl)[C@@H]3[C@@H]4C[C@@H]([C@H]5O[C@@H]45)[C@@H]3[C@@]1(Cl)C2(Cl)Cl	·	–	113	–	·	·
C[C@@H]1[C@@H](CC(C[C@H]2O[C@@H]3O[C@]4(C)CC[C@@H]5[C@H](C)CC[C@@H]([C@H]2C)[C@@]35OO4)C[S+](=O)([O-])c2ccc(COC(=O)N(C)C)cc2)O[C@@H]2O[C@]3(C)CC[C@H]4[C@H](C)CC[C@@H]1[C@@]24OO3 (some centres not stated)	·	?	·	–	·	·
CCN(CC)C(=O)N[C@@H]1C=C2c3cccc4[nH]cc(c34)C[C@@H]2N(C)C1	·	–	64	?	·	·
O=c1oc2ccccc2c(O)c1C(CC(O)c1ccc(-c2ccc(Br)cc2)cc1)c1ccccc1 (configuration not stated)	·	–	82	–	·	·

Compound activity: PubChem, National Center for Advancing Translational Sciences (NCATS)
